PubChem BioAssay (Tox21)
Where “and” joins values, the source holds several entries; their conditions need not be identical. Equal entries are not always repeated. Records with an inconclusive call do not appear. A call without a number means that no potency is given here. Where a structure was tested more than once in an assay, its records may differ in their call. Calls of active or inactive are those of the source. Unless noted, calls follow the shape of the dose curve; as a rule, active = well fitted curve in the direction sought with a large enough effect in the repeat runs; inconclusive = weak or mixed curves; inactive = no such curve, though single readings can be large; an effect the other way counts as inactive or inconclusive.

Legend:
[1] = qHTS assay to identify small molecule agonists of the RXR signaling pathway - cell viability counter screen (AID 1159529); also: nearly all actives have a fitted effect of over 50% in size; also: potency is read from the fitted curve at half-maximal effect
In short: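 Counter screen: CellTiter-Glo luminescence. Cells: RXR-alpha-UAS-bla HEK 293T. Medium: 2% charcoal-stripped FBS. Treatment: 16 h, 37 C. Reagent incubation: 30 min, RT.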

[2] = qHTS assay to identify small molecule antagonists of the retinoic acid receptor (RAR) signaling pathway (AID 1159552; also: nearly all actives have a fitted effect of over 50% in size; also: potency is read from the fitted curve at half-maximal effect)
In short: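 Antagonism of retinol-induced RARE reporter activity was measured in C3RL4 cells. Exposure to compounds and 1 uM final retinol lasted 6 hr at 37 C, with luminescence as endpoint.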

[3] = qHTS assay to identify small molecule agonists of the retinoic acid receptor (RAR) signaling pathway (AID 1159553); settings: C3RL4 RARE luciferase reporter, agonist, 6 h; activation: at 73.3 µM (top of the series) unless noted; also: potency is read from the fitted curve at half-maximal effect
In short: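 Compounds dissolved in DMSO were pinned onto C3RL4 cells seeded the previous day, and plates were held 6 hr at 37 C. RARE-driven luciferase output was then read by luminescence.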

[4] = qHTS assay to identify small molecule antagonists of the estrogen related receptor (ERR) signaling pathway from Tox21 library - cell viability counter screen (AID 1224834); also: nearly all actives have a fitted effect of over 30% in size; also: potency is read from the fitted curve at half-maximal effect
In short: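 In this quantitative HTS format, ERR cells receive compounds in DMSO and are incubated for 17.5 h at 37 C. Live-cell protease activity is then detected with CellTiter-Fluor.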

[5] = biological target: Luciferin 4-monooxygenase (Photinus pyralis) (UniProt P08659); experiment: qHTS assay to identify small molecule inhibitors of firefly luciferase (AID 1224835); also: nearly all actives have a fitted effect of over 25% in size; also: potency is read from the fitted curve at half-maximal effect
In short: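 Biochemical qHTS: compounds run as interplate titrations against purified firefly enzyme, with D-luciferin and ATP each at its KM concentration. Light output recorded by CCD imaging.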

[6] = biological target: Nuclear receptor subfamily 1 group I member 3 (Homo sapiens) (UniProt Q14994); experiment: qHTS assay to identify small molecule antagonists of the constitutive androstane receptor (CAR) signaling pathway (AID 1224838); also: nearly all actives have a fitted effect of over 40% in size; also: potency is read from the fitted curve at half-maximal effect
In short: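 CITCO-stimulated (50 nM final) HepG2 cells stably transfected with hCAR and CYP2B6-2.2kb luciferase were exposed to compounds at 15 concentrations for 24 h at 37 C/5% CO2. A luciferase reagent was added and luminescence recorded after 30 min.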

[7] = biological target: Nuclear receptor subfamily 1 group I member 3 (Homo sapiens) (UniProt Q14994); experiment: qHTS assay to identify small molecule agonists of the constitutive androstane receptor (CAR) signaling pathway (AID 1224839); also: nearly all actives have a fitted effect of over 15% in size; also: potency is read from the fitted curve at half-maximal effect;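 as to activation: HepG2 cells stably carrying human CAR and a CYP2B6 luciferase reporter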
In short: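 Readout: firefly luciferase luminescence via ONE-Glo. System: HepG2 double-stable for hCAR and CYP2B6-2.2kb. Conditions: 15-point compound titration, PK11195 at 0.75 uM final, 24 h incubation.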

[8] = qHTS assay to identify small molecule antagonists of the estrogen related receptor signaling pathway with the pleiotropic PPARgamma coactivator (PGC) from Tox21 10K library (AID 1224841; call rule not given here; also: actives are mostly falling curves and most rising ones were filed inactive; nearly all actives have a fitted effect of over 50% in size; also: potency is read from the fitted curve at half-maximal effect)
In short: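 In the PGC/ERR line, DMSO solutions of test chemicals are pin-delivered to 2,000 cells/well six hours after dispensing. Following eighteen hours' incubation, One-Glo reagent is added and luminescence recorded.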

[9] = qHTS assay to identify small molecule agonists of the estrogen related receptor signaling pathway with the pleiotropic PPARgamma coactivator (PGC) from Tox21 10K library (AID 1224842); also: nearly all actives have a fitted effect of over 15% in size; also: potency is read from the fitted curve at half-maximal effect
In short: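 PGC/ERR reporter cell line, 2,000 cells per well, incubated 6 h at 37 C before 23 nL compound in DMSO was added. After 18 h at 37 C, One-Glo luminescence read following 30 min at room temperature.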

[10] = qHTS assay to identify small molecule antagonists of the constitutive androstane receptor (CAR) signaling pathway - cell viability counter screen (AID 1224837); also: nearly all actives have a fitted effect of over 45% in size
In short: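 In quantitative HTS format, compounds at 15 concentrations were applied to HepG2 cells double-transfected with hCAR and CYP2B6-2.2kb under 50 nM CITCO stimulation; live-cell protease activity was read after 23 hr via CellTiter-Fluor.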

[11] = biological target: Thyrotropin receptor (Homo sapiens) (UniProt P16473); experiment: qHTS assay to identify small molecule agonists of the thyroid stimulating hormone receptor (TSHR) signaling pathway (AID 1224843; calls by dose curve; also: nearly all actives have a fitted effect of over 45% in size; also: potency is read from the fitted curve at half-maximal effect)
In short: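 Agonist-mode screen: TSHR HEK293 cells received test chemicals for half an hour at room temperature, then HTRF cAMP detection reagents for one hour prior to fluorescence measurement. Each chemical ran as a 15-concentration series, triplicated.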

[12] = qHTS assay to identify small molecule agonists of the constitutive androstane receptor (CAR) signaling pathway - cell viability counter screen (AID 1224836); also: nearly all actives have a fitted effect of over 45% in size
In short: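 Double-stable HepG2 hepatoma cells (hCAR plus CYP2B6-2.2kb) are treated for 23 h at 37 C with test compounds in 15-point concentration series. PK11195 at 0.75 uM final is co-added. Cell viability is quantified by CellTiter-Fluor.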

[13] = qHTS assay to identify small molecule antagonists of the estrogen related receptor signaling pathway with the pleiotropic PPARgamma coactivator (PGC) from Tox21 10K library - cell viability counter screen (AID 1224840; active = well fitted cell-killing curve with a large enough effect in the repeat runs, not every such curve was filed as active; also: nearly all actives have a fitted effect of over 40% in size)
In short: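 Viability counter screen, PGC/ERR cells: 17.5 h compound exposure at 37 C, CellTiter-Fluor fluorescence endpoint.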

[14] = qHTS assay to identify small molecule antagonists of the retinoid acid receptor (RAR) signaling pathway - cell viability counter screen (AID 1159551); also: nearly all actives have a fitted effect of over 35% in size
In short: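 Viability of C3RL4 cells is quantified from ATP by luminescence after 6 h treatment at 37 C with compounds and 1 uM retinol.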

[15] = qHTS assay to identify small molecule antagonists of the estrogen related receptor (ERR) signaling pathway - cell viability counter screen (AID 1224818)
In short: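 Cytotoxicity check run alongside the ERR antagonist screen: cells exposed to test compounds 17.5 h at 37 C, viability taken as CellTiter-Fluor fluorescence intensity.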

[16] = qHTS assay to identify small molecule antagonists of the estrogen related receptor signaling pathway with the pleiotropic PPARgamma coactivator (PGC) cell viability counter screen (AID 1224822)
In short: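 Viable cell signal (CellTiter-Fluor, 30 min, 37 C/5% CO2) was measured in PGC/ERR cells after a 17.5 h compound incubation.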

Chain of Luciferin 4-monooxygenase (Photinus pyralis) (P08659 whole entry, looked up): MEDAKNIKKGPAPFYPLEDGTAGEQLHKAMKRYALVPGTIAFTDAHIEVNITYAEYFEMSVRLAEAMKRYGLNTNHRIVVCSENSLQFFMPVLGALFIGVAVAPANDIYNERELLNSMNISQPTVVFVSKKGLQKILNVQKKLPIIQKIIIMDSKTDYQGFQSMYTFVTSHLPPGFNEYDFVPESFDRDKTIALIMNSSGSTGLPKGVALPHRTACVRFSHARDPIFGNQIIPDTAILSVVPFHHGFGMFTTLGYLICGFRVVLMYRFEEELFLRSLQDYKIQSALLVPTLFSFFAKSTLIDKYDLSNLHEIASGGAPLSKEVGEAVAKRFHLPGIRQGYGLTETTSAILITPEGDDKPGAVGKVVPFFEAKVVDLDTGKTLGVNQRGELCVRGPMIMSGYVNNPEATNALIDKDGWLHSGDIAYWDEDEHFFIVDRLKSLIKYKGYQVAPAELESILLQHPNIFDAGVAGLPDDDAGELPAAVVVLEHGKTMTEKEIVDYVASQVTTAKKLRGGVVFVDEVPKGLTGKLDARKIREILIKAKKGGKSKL
Chain of Nuclear receptor subfamily 1 group I member 3 (Homo sapiens) (Q14994 whole entry, looked up): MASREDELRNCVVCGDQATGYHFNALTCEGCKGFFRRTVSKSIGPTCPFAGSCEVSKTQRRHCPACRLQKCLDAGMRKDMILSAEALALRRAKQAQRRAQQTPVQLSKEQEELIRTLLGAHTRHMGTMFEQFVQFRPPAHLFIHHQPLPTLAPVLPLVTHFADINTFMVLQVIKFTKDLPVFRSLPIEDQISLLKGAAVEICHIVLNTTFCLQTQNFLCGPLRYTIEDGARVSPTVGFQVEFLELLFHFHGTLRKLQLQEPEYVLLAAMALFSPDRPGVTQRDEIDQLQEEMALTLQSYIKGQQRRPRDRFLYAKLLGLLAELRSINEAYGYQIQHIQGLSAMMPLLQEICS
Chain of Thyrotropin receptor (Homo sapiens) (P16473 whole entry, looked up): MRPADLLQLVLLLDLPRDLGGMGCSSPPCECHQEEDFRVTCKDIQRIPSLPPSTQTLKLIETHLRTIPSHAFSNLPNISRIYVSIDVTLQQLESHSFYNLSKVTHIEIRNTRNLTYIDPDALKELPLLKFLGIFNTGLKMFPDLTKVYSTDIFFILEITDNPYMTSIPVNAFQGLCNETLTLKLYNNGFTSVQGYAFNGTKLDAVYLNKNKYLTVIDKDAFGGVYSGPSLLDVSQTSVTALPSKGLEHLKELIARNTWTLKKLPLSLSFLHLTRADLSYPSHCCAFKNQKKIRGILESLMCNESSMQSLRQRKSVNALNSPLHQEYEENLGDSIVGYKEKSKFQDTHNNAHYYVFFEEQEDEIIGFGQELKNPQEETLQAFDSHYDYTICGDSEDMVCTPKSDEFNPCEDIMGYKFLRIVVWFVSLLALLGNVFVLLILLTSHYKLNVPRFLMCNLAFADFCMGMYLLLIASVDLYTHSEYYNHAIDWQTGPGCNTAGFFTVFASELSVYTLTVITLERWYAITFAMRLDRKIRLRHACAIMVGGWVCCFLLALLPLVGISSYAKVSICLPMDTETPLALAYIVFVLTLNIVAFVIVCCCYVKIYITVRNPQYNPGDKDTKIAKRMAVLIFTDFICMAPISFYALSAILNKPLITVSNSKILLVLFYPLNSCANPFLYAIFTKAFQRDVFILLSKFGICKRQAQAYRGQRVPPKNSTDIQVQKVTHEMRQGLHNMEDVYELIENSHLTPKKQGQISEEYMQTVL

SMILES | Potency [1] | Potency [2] | Potency [3] | Potency [4] | Potency [5] | Potency [6] | Potency [7] | Potency [8] | Potency [9] | Potency [10] | Potency [11] | Potency [12] | Potency [13] | Potency [14] | outcome [15] | Potency [16]
Cc1cccc(N=Nc2ccc(N(C)C)cc2)c1 | inactive | inactive | 69.8 nM (active) and 34.4 µM (active) | 27.3 µM (active) | 456 nM (active) and 894 nM (active) | inactive | 2.78 µM (active) and 3.06 µM (active) | inactive | 1.56 µM (active) and 2.73 µM (active) | – | – | – | – | – | – | –
CCOS(=O)(=O)OCC | inactive | – | – | 54.5 µM (active) and inactive | inactive | inactive | inactive | – | – | inactive | inactive | – | – | – | – | –
CC(C)(c1ccccc1)c1ccc(O)cc1 | 43.3 µM (active) and 54.9 µM (active) | 61.1 µM (active) | inactive | – | inactive | inactive | 27.1 µM (active) and 13.7 µM (active) | – | – | inactive | 60.6 µM (active) and 54.5 µM (active) | inactive | – | – | – | –
COc1ccc(CO)cc1 | inactive | – | – | inactive | – | – | – | – | – | inactive | inactive | inactive | inactive | – | – | –
CC(O)CN(CC(C)O)CC(C)O (stereo not drawn) | inactive | inactive | inactive | inactive | inactive | inactive | inactive | – | – | inactive | inactive | – | – | – | – | –
CCOP(=S)(OCC)SCn1c(=O)oc2cc(Cl)ccc21 | inactive | inactive | inactive | – | 38.2 µM (active) | inactive | 58.4 µM (active) and 24.3 µM (active) | – | – | inactive | inactive | – | – | – | – | –
CNC(=S)S | inactive | – | – | inactive | inactive | inactive | inactive | – | – | inactive | inactive | inactive | inactive | – | – | –
ClC(Cl)(Cl)c1ccccc1 | inactive | – | – | inactive | inactive | inactive | inactive | – | – | inactive | inactive | inactive | inactive | – | – | –
CCOC(=O)c1ccccc1N | inactive | inactive | inactive | inactive | inactive | inactive | inactive | – | – | inactive | inactive | – | inactive | – | – | –
Clc1cccc(C(Cl)(Cl)Cl)n1 | inactive | – | – | inactive | inactive | – | – | – | – | inactive | – | inactive | – | – | – | –
[CH3][Sn]([Cl])([Cl])[Cl] | inactive | inactive | inactive | inactive | inactive | inactive | inactive | – | – | inactive | inactive | inactive | – | – | – | –
CCCCCCCCCC(CC)c1ccc(S(=O)(=O)O)cc1 (stereo not drawn) | – | – | – | 61.8 µM (active) and inactive | inactive | – | – | – | – | inactive | – | inactive | – | inactive | inactive | inactive
C[C@]12CC[C@H]3[C@@H](CCC4=CC(=O)CC[C@@H]43)[C@@H]1CC[C@@H]2O | inactive | 48.1 µM (active) | inactive | inactive | inactive | inactive | inactive | – | – | inactive | inactive | – | inactive | – | – | –
C[N+](C)(C)CC(=O)O | inactive | – | – | inactive | inactive | – | – | – | – | inactive | – | – | inactive | – | inactive | inactive
CC(C)(O)C(=O)Nc1ccc([N+](=O)[O-])c(C(F)(F)F)c1 | inactive | inactive | inactive | inactive | inactive | inactive | – | 27.9 µM (active) | inactive | inactive | inactive | inactive | – | – | – | –
ClCc1ccccn1 | inactive | – | – | inactive | inactive | inactive | inactive | – | – | inactive | inactive | – | – | – | – | –
CC1=C(C(=O)Nc2ccccc2)SCCO1 | inactive | inactive | 15.6 µM (active) | inactive | 36.2 µM (active) and 44.8 µM (active) | – | – | inactive | inactive | inactive | inactive | – | – | – | – | –
S=c1[nH]c2ccccc2[nH]1 | inactive | inactive | inactive | inactive | inactive | 54.6 µM (active) and inactive | inactive | – | inactive | inactive | inactive | – | inactive | – | – | –
CS(=O)(=O)NC(=O)c1cc(Oc2ccc(C(F)(F)F)cc2Cl)ccc1[N+](=O)[O-] | inactive | inactive | inactive | inactive | inactive | inactive | – | – | – | inactive | inactive | inactive | inactive | – | – | –
